aSyn 5UTR act: Activators working through SNCA 5'UTR binding (MLPCN) | alpha-synuclein 5'UTR reporter, activators screen | activity score, % (tested at 7.5 µM), hits read low | 300,000 tested, 7.1% active | AID 1814; in the data active = activity score below about -60%
* hit, by the source's call. A selection follows.

`O=C(Nc1ccc(Nc2ccccc2)cc1)Nc1ccccc1Cl` gave aSyn 5UTR act -227*.
Screening CCS(=O)(=O)Nc1ccc(C2=NN(S(C)(=O)=O)C(c3cccs3)C2)cc1 (centres undefined) returned aSyn 5UTR act -101*.
For Cc1ccccc1NC(=O)/C=C/c1ccc([N+](=O)[O-])s1 the results were aSyn 5UTR act -80*.
COc1ccc(/C=C2\CN(Cc3ccccc3)C/C(=C\c3ccc(OC)cc3OC)C2=O)c(OC)c1 was read as aSyn 5UTR act -68*.
`NNC(=O)c1ccc(OCC2CC(c3ccc(Cl)cc3)=NO2)cc1` (centres undefined) gave aSyn 5UTR act -74*.
Screening Cc1ccc([N+](=O)[O-])cc1N/C=C1\CCc2ccccc2C1=O returned aSyn 5UTR act -163*.
For N#C/C(=N\Nc1cccc(F)c1)C(=N)N1CCCCCC1 the results were aSyn 5UTR act -95*.
`CC(=O)Nc1cccc(NC(=O)C(=O)c2cn(CC(=O)N3CCCCC3)c3ccccc23)c1` gave aSyn 5UTR act -121*.
Screening N/C(=N\O)c1ccc(NC(=O)c2ccc(Br)o2)cc1 returned aSyn 5UTR act -67*.
Screening O=C(NC(=S)Nc1ccc2c(c1)OCCO2)c1ccc(F)cc1Cl returned aSyn 5UTR act -136*.
CS(=O)(=O)N(CC(=O)Nc1ccccc1C(=O)NCCc1ccccc1)c1ccc2c(c1)OCCO2 was read as aSyn 5UTR act -153*.
`N#Cc1cnn2c1nc(N1CCCCC1)c1ccccc12` gave aSyn 5UTR act 64.
Brc1ccc(-c2nc(-c3ccccc3)no2)o1 was read as aSyn 5UTR act -141*.
`O=C(NC1CCCCC1)C(c1cccnc1)N(C(=O)CCl)c1cccc(Cl)c1` (centres undefined) gave aSyn 5UTR act -81*.
COc1cccc(/C=C/C(=O)c2ccc(NC3=NCCCS3)cc2)c1 was read as aSyn 5UTR act -101*.
`CCOC(=O)N/N=C\C=C\c1ccc2c(c1)OCO2` gave aSyn 5UTR act -121*.
COc1ccc(S(=O)(=O)Nc2ccc(O)c3ccccc23)cc1 was read as aSyn 5UTR act -68*.
COc1ccccc1NC(=S)NNC(=O)c1ccc(O)cc1 was read as aSyn 5UTR act -106*.
S=C(NCc1ccco1)Nc1ccc(Cl)cc1Cl was read as aSyn 5UTR act -108*.
`COc1ccc(C(=O)Nc2ccccc2C(=O)N/N=C/c2ccco2)cc1` gave aSyn 5UTR act -79*.
`CN(/N=C/c1ccc(N(C)C)cc1)C1=NS(=O)(=O)c2ccccc21` gave aSyn 5UTR act -97*.
`CCSc1nnc(NC(=O)C2Cc3ccccc3CN2S(=O)(=O)CC)s1` (centres undefined) gave aSyn 5UTR act -88*.
Screening Cc1cccc(/C=C\c2nc3ccccc3c(=O)[nH]2)c1 returned aSyn 5UTR act -74*.
Screening CCc1ccc(-c2cc(C)no2)cc1S(=O)(=O)N1CCN(c2ccccc2)CC1 returned aSyn 5UTR act -73*.
`CCOc1ccc2cc(/C=C/C(=O)c3ccco3)c(Cl)nc2c1` gave aSyn 5UTR act -172*.
Cc1ccc(NC(=S)N2CCCC2)cc1 was read as aSyn 5UTR act -64*.
Screening COc1ccc(COc2ccc3ccc(=O)oc3c2)cc1 returned aSyn 5UTR act -232*.
`CCN1CCN(C(=O)c2cc3c(s2)-c2c(C)cccc2OC3)CC1` gave aSyn 5UTR act -141*.
Screening COc1cc(-c2cc3nc4ccccc4n3c(N)c2C#N)cc(OC)c1OC returned aSyn 5UTR act 45.
Screening CSc1ccccc1NC(=O)Nc1cccc(F)c1 returned aSyn 5UTR act -82*.
Screening O=C(CC(=O)c1ccccc1)Nc1ccccn1 returned aSyn 5UTR act -130*.
Screening COc1ccc(C(=O)NCc2cc3ccccc3n2C)cc1 returned aSyn 5UTR act -92*.
O=C(Nc1ccc(Cl)cc1)C1=Cc2ccccc2OC1 was read as aSyn 5UTR act -150*.
Screening CCCn1nnc(NC(=O)c2ccc(-c3cccc(Cl)c3)o2)n1 returned aSyn 5UTR act -80*.
Screening CCCN1C(=O)S/C(=C\c2ccc(N3CCOCC3)o2)C1=O returned aSyn 5UTR act -94*.
O=C(/C=C/c1ccccc1)Nc1scc(-c2ccccc2)c1C(=O)O was read as aSyn 5UTR act -84*.
Screening CC(=O)Nc1ccc(-c2cc3ccccc3o2)cc1 returned aSyn 5UTR act -147*.
O=C(c1ccc(F)cc1)c1cnc(Nc2ccccc2)s1 was read as aSyn 5UTR act -161*.
CCC(C)Nc1nc(N)c([N+](=O)[O-])c(NCc2ccccc2)n1 (centres undefined) was read as aSyn 5UTR act 65.
For CSc1ccc(/C=N/NC(=O)c2cccc(O)c2)cc1 the results were aSyn 5UTR act -167*.
CC(C)/C=C1\CC/C(=C\c2cccnc2)C1=O was read as aSyn 5UTR act -62*.
Screening CCn1c(/C=C/c2c[nH]c3ccccc23)nc2ccccc2c1=O returned aSyn 5UTR act -176*.
Cc1ccccc1-c1nc(-c2ccc(Br)o2)no1 was read as aSyn 5UTR act -110*.
Screening C=CCOC(=O)c1sc(NC(=O)c2ccco2)nc1C returned aSyn 5UTR act -167*.
Screening Cc1cc(OCc2cc(C(=O)N3CCCCCC3)no2)cc(C)c1Cl returned aSyn 5UTR act -132*.
